Lamin A splicing: modulators of lamin A splicing; HeLa LMNA splicing GFP/RFP minigene ratio, 48 h; 200,000 tested, 0.01% active; AID 1487; Potency, µM (top dose mostly 46.1 µM), for the others: at the highest dose ratio change, negative = inhibition, usual class: inhibitors; active means well fitted inhibition curve with a large enough effect in the signal ratio, with a control signal flat, not every such curve was filed as active; inconclusive means small, poorly fitted or top-dose-only effect, or effect the other way, or a change in a side signal; the % refers to the signal ratio; further: potency means the concentration at half of the fitted maximal effect
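S3 HeLa cells stably expressing lamin A-EGFP splicing minigene plus DsRed2, 600 cells/well, 48 h compound exposure at 37C. Laser-scanning cytometry; analysed as GFP (500-530 nm)/RFP (575-640 nm) total intensity ratio; 0.5% DMSO vehicle.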
HPGD inh: blocks human HPGD enzyme activity | purified HPGD, NADH fluorescence kinetic, PGE2 substrate | Potency, µM, for the others: top-dose activity change, negative = inhibition, hits mostly inhibitors | 150,000 tested, 4.3% active | P15428 | AID 894; further: potency means the concentration at half of the fitted maximal effect
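NADH formation kinetics: reaction with 30 uM PGE2 and 1 mM NAD+ (final), 20 nM enzyme, Tris-HCl pH 8 with Tween 20, after 15 min compound preincubation at room temperature. Fluorescence change, last versus first of five reads.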
ALDH1A1 block: ALDH1A1 (human) enzyme inhibition; AID 1030; 220,000 tested, 7.3% active; Potency, µM (highest dose often 75.3 µM), for inactives: top-dose activity, negative = inhibition, hits mostly inhibitors; P00352; Purified ALDH1A1, NADH fluorescence, propionaldehyde substrate;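 further: potency means the concentration at half of the fitted maximal effect; plate controls were no enzyme wells and a reference inhibitor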
PNC assembly inh: blocks assembly of the perinucleolar compartment. 140,000 tested, 3.1% active. PC3M PTB-GFP, PNC prevalence imaging, 16 h; stronger effect = lower value. AID 2417. activity change (PNC), negative = inhibition, % at 10 µM;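 active means readout at or below -70, meaning at least 70% loss of cells showing the perinucleolar compartment, a nuclear body marking cancer cells; inconclusive means readout between -30 and a set limit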;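 further: plate controls were DMSO wells for no effect and camptothecin positive control wells for full effect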
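Read-out is percentage of cells bearing a perinucleolar compartment, from automated 20x imaging of fixed, Hoechst-stained PC3M PTB-GFP cells. Cells were seeded 4 h, then exposed 16 h to compound (23 nl of library stock) in duplicate plates.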
ALOX12 inhib: blocks human 12-lipoxygenase activity; purified 12-hLO, xylenol orange hydroperoxide absorbance; AID 1452; Potency, µM (series often up to 57.1 µM), inactives show at the highest dose activity change, negative = inhibition, most hits filed as inhibitors; 150,000 tested, 0.12% active; P18054; active means well fitted inhibition curve with a large enough effect; inconclusive means small, poorly fitted or top-dose-only effect; further: potency means the concentration at half of the fitted maximal effect; nearly all actives have a fitted effect of over 55% in size
Target sequence (P18054 whole entry, looked up): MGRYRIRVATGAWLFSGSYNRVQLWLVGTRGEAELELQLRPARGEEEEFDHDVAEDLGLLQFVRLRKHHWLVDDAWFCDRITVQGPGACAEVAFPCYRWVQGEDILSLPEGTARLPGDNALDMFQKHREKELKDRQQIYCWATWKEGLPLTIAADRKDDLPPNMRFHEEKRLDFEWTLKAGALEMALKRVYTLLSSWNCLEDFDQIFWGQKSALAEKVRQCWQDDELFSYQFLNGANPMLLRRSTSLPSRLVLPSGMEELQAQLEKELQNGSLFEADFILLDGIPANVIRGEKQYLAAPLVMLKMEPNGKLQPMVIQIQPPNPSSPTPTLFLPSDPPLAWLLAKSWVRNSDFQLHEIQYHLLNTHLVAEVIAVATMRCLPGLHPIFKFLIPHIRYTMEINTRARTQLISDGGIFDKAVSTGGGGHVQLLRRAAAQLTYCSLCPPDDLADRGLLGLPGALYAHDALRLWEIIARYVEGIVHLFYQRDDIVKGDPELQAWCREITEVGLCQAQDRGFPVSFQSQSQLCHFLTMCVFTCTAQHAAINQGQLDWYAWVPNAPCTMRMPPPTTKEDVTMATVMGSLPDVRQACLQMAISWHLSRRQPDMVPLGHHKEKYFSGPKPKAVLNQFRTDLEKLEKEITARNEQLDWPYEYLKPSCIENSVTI
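Lipoxygenase turnover measured by absorbance at 573 and 405 nm after Fe-XO development. Human 12hLO 150 nM, arachidonate 40 uM, pH 7.0 Hepes buffer with detergent; 15 min compound preincubation, 30 min reaction.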
* hit, by the source's call; ? = inconclusive; nt = no result given; ! = not confirmed by another sample; [ ] = remark or other dose. Sampled rows, rich in hits. Any-hit rate of the full collection: about 10%. Unless noted, the call rests on the fitted dose curve; in most records, active means well fitted inhibition curve with a large enough effect (not every such curve was filed as active); inconclusive means small, poorly fitted or top-dose-only effect, or another doubt; inactive means no such curve, though single readings can be large or run the other way. Unless noted, on the % scale 0 is the no-effect control and ±100 the full control effect.

SMILES	Lamin A splicing	HPGD inh	ALDH1A1 block	PNC assembly inh	ALOX12 inhib
O=C(CSC1=NCCS1)N1CCCCCC1	-12%	28µM*	5%	-16	-3%
Cc1cccc(N(CC(=O)NCc2ccc3c(c2)OCO3)C(=O)CCC(=O)Nc2ccccn2)c1C	2%	-15%	28µM*	23	2%
N=C1C=CC(=C(c2ccc(N)cc2)c2ccc(N)cc2)C=C1	nt	10µM*	7%[13.5 µM]	nt	-6%[11.4 µM]
O=C(CN1C(=O)NC2(CCCC2)C1=O)N1CCN(C(=O)c2ccco2)CC1	9%	-13%	-8%	3	-6%
O=c1[nH]c2ccc(NC(=S)Nc3ccc(Cl)cc3)cc2[nH]1	13%	-6%	7%	30	2%
CCNc1ncc2nc(-c3ccc(Cl)cc3)c(=O)n(-c3ccccc3)c2n1	nt	?	-7%	nt	0%
O=C(O)c1ccc2c(c1)N(Cc1ccccc1)C(=O)c1ccccc1S2=O (stereo unspecified)	1%	-3%	11%	-9	-3%
CCCCN(CC)CCCNC(=O)CCN1N=C(c2ccc(OC)cc2)CCC1=O	1%[46 µM]	nt	nt	nt	nt
c1ccc(-c2nn3c(Cn4nnc5ccccc54)nnc3s2)cc1	-15%	10µM*	3.2µM*	13	-6%
O=C(CO/N=C/c1ccccc1OC(F)F)N1CCc2ccccc21	-8%	-10%	16µM*	5	-2%
Clc1ccc(Cl)c(OCCCCNCc2ccccc2)c1	?	3%	-10%	23	-7%
Cc1ccc([N+](=O)[O-])cc1S(=O)(=O)N(C)C	?	5%	32µM*!	nt	-7%
CCCN1CNC(=S)N(Cc2ccccc2)C1	0%	2%	5%	34	-4%
Cc1nc(NS(=O)(=O)c2ccccc2)sc1C(=O)NN	?	nt	-7%	nt	nt
CC(=O)c1ccc(N2CCN(C(=O)c3cc4c(s3)CCCC4)CC2)cc1	-27%[46 µM]	nt	22µM*	nt	nt
O=C(NNc1nc2ccc(Cl)cc2s1)c1cc(-c2cccs2)nc2ccccc12	?	-17%	34%	62	-5%
O=C(CCc1ccc(S(=O)(=O)NCCc2ccccc2)cc1)NCc1ccco1	-5%	-12%	5µM*	-16	0%
CCc1nn2c(=O)cc(COC(=O)COc3ccc(OC)cc3)nc2s1	-10%[46 µM]	nt	nt	nt	nt
O=C1OC(CO)C(O)C(O)C1O (stereo unspecified)	?	-5%	-4%	nt	-1%
CC(C)Sc1nc(N2CCCC2)c2c(c1C#N)CC(C)(C)OC2	-13%	-10%	-13%	48	0%
CN(C)c1cc[n+](CC(=O)N2c3ccccc3Sc3ccccc32)cc1	?	nt	8%	nt	nt
Cc1ccc(N(CC(=O)N/N=C/c2cc(C)n(-c3ccccc3C)c2C)S(C)(=O)=O)cc1	9%	-15%	25µM*	?	-3%
Cc1cccc(C(=O)Nc2ccc3nc(SCC(=O)N4CCc5ccccc54)sc3c2)c1	3%[46 µM]	nt	nt	nt	nt
O=C(O)CC12CC3CC(C1)CC(n1cncn1)(C3)C2	?	nt	5%	nt	nt
CCc1c(C)[nH]n(-c2nc(-c3cccc([N+](=O)[O-])c3)cs2)c1=O	?	-17%	14µM*	-15	-4%
SMILES	Lamin A splicing	HPGD inh	ALDH1A1 block	PNC assembly inh	ALOX12 inhib
COc1ccc(Cc2nnc(SCC(=O)N3CCCC3)o2)cc1	-2%[46 µM]	nt	3%	nt	nt
N#CC1(c2ccc(NC(=O)c3ccccc3F)cc2)CCCC1	?	-30%	5µM*	?	0%
CCCCC(=O)NC(c1cccs1)c1cc(Cl)c2cccnc2c1O (stereo unspecified)	?	nt	7.1µM*	nt	nt
CC(C)CC(=O)Nc1ccc(-c2cn3ccsc3n2)cc1	-2%	25µM*	0%	?	2%
CCCC(=O)Nc1cc(C(=O)NCc2ccccc2)ccc1S(=O)(=O)c1ccc(Cl)cc1	5%[46 µM]	nt	nt	nt	nt
O=C(O)CN(CC(=O)O)CC(=O)O	nt	-9%	-2%	nt	-8%
O=C(O)c1ccc(CNc2ccccc2C(=O)O)cc1	1%	?	?	-131*	5%
COCc1[nH]nc2c1C1(C(=O)Nc3ccc(F)cc31)C(C#N)=C(N)O2 (stereo unspecified)	11%	-5%	5%	31	-6%
CCn1c(SCC(=O)N2CCCCC2)nc2c(c1=O)SC(C)C2 (stereo unspecified)	-11%	-19%	22µM*	45	7%
O=C(CSc1cccc[n+]1[O-])c1cc2ccccc2o1	2%	28µM*	?	8	-10%
O=C1c2ccc(O)c(O)c2C(=O)c2c(O)ccc(O)c21	nt	11µM*	?	nt	-36%
Cc1ccc(/C=N/n2cnc3sc(-c4ccccc4)cc3c2=O)o1	-3%	?	32µM*	-12	1%
CC(=O)c1cccc(NC(=O)Cn2nc(-c3ccc(Cl)cc3)ccc2=O)c1	12%[46 µM]	nt	7.9µM*	nt	nt
CC1=CC(=O)C(C(C)C)=C/C1=N/OC(=O)c1cccc([N+](=O)[O-])c1	-10%	?	?	21	12%
O=[N+]([O-])c1ccc(/C([O-])=C(/C(=S)NCc2ccco2)[n+]2ccccc2)cc1	4%[46 µM]	nt	7.9µM*	nt	nt
CCN(CC)c1ccc(NC(=S)NC(=O)c2cccs2)cc1	?	nt	8.9µM*	nt	nt
COc1ccc(/C=N/NC(=O)c2nn(-c3ccc(C)c(C)c3)c(=O)c3ccccc23)cc1	-10%	?	-10%	?	0%
CO[C@H]1COC(=O)C/C=C\[C@H](C)[C@@H](NS(=O)(=O)c2ccc(C)cc2)COC(=O)C/C=C\[C@@H]1C	nt	nt	-13%[13.5 µM]	nt	nt
COc1ccc(C2=CC(c3cc(OC)c(OC)c(OC)c3)NC(=S)N2)cc1 (stereo unspecified)	?	-17%	-14%	-4	-9%
CCOc1ccc(NC(=S)Nc2ccc3nsnc3c2)cc1	-9%	28µM*	3.5µM*	1	-25%
Cc1cnc(CNc2nc(-c3c(C)noc3C)nc3ccccc23)cn1	?	nt	0%	nt	nt
Clc1ccccc1-c1nc(-n2ccnc2)c2ccccc2n1	?	nt	-10%	nt	nt
O=C(N1CCN(c2ccccn2)CC1)N1c2ccccc2Sc2ccccc21	?	-10%	1%	-84*	-3%
CCN(C#N)c1nc(N(C)C)nc(N(C)C)n1	-15%	-5%	0%	4	4%
Cc1ccc(NC(=O)Cc2noc3ccccc23)cc1	-18%	-4%	4%	-99*	-7%
SMILES	Lamin A splicing	HPGD inh	ALDH1A1 block	PNC assembly inh	ALOX12 inhib
CCOC(=O)C(C)Sc1nnc2n1C(C)(C)Cc1ccccc1-2 (stereo unspecified)	-10%	-2%	-3%	-100*	-7%
O=C(COc1ccccc1[N+](=O)[O-])N1CCN(S(=O)(=O)c2ccccc2)CC1	-4%[46 µM]	nt	-9%	nt	nt
Cc1cn(C2OC(COC(=O)c3ccccc3)C(OC(=O)c3ccccc3)C2OC(=O)c2ccccc2)c(=O)[nH]c1=O (stereo unspecified)	-7%	-12%	12%	-119*	1%
Cc1ccc(C(=O)NCC2CCCO2)cc1N1CCCC1=O (stereo unspecified)	-8%	11µM*	0%	17	-1%
O=c1oc2c(O)c(O)cc3c(=O)oc4c(O)c(O)cc1c4c23	?	0.89µM*	-7%	?	-4%
O=C(CSc1nc2ccccc2c(=O)[nH]1)c1ccccc1	-15%	13µM*	?	365	2%
CC12CC[C@@H]3c4ccc(OS(=O)(=O)O)cc4CC[C@H]3C1CCC2=O (stereo partly specified)	-3%	1%	-9%[20.9 µM]	nt	-1%[25.6 µM]
